Screens from PubChem BioAssay.
Hits are enriched below; roughly 22% of the tested compounds scored in any of these assays.
LmPK inh – blocks Leishmania mexicana pyruvate kinase activity | Q27686 | purified LmPK, Kinase-Glo ATP luminescence, 1 h | Potency, µM (top dose mostly 57.5 µM), for inactives: at the top dose activity change, negative = inhibition, hits mostly inhibitors | actives 0.37% (n = 290,000) | AID 1721; also: potency is read from the fitted curve at half-maximal effect; % is scaled to controls: 0 for no effect and ±100 for the full control effect
Target sequence (Q27686 whole entry, looked up): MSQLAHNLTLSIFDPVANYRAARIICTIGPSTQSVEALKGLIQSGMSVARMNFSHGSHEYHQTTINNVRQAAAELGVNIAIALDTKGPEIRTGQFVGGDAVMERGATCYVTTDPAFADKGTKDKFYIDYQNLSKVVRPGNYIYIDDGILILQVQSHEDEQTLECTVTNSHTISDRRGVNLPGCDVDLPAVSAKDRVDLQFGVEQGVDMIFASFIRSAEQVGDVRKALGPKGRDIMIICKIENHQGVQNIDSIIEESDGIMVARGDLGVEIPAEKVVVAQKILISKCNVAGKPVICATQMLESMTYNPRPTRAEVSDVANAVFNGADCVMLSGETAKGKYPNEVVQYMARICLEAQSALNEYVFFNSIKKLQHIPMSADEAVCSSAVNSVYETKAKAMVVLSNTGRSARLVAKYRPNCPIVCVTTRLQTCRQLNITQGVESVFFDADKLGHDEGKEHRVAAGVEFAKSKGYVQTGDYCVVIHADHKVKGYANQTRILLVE
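Pyruvate kinase activity monitored as ATP production (luciferase luminescence). Conditions: 0.1 nM enzyme, 0.5 mM PEP, 0.1 mM ADP, 1 h, RT; normalized against uninhibited and no-enzyme wells.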
Cycloheximide cs – counter-screen for Shiga toxin inhibitors: cycloheximide protein synthesis inhibition. cell reporter, cycloheximide protein synthesis inhibition counterscreen. max response, %. actives 12% (n = 300,000); in the data active = max response mostly above about 13%, no sharp cut-off; inactive = mostly below about 14%; also: read at 38.3 µM for the half of the compounds with a filed dose; 0% is about no effect
Pf growth 48h – P. falciparum growth inhibition at 48 hours (one generation) | P. falciparum luciferase growth in erythrocytes, 48 h | Potency, µM (doses to about 28.7 µM), without a hit: at the highest dose activity change, negative = inhibition, most hits filed as inhibitors | actives 5.9% (n = 310,000) | AID 504832; also: potency is read from the fitted curve at half-maximal effect; % is scaled to controls: 0 for no effect and ±100 for the full control effect
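Luciferase-expressing parasites in RBCs, 2% Hct / 0.1% parasitemia final; RPMI 1640 + 0.5% Albumax; 37 C, 5% CO2, one generation; luminescence read-out, lower signal = inhibition.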
Pf growth 96h – P. falciparum growth inhibition at 96 hour, primary screen for plastid delayed-death inhibitors; P. falciparum luciferase reporter growth, 96 h; Potency, µM (highest dose often 28.7 µM), for the others: top-dose activity change, negative = inhibition, hits mostly inhibitors; actives 6.9% (n = 320,000); AID 504834; also: potency is read from the fitted curve at half-maximal effect; % is scaled to controls: 0 for no effect and ±100 for the full control effect
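Plates of compound plus infected erythrocytes (2% hematocrit, 0.05% parasitemia final) incubate 96 hours, 37 C, 5% CO2. Detection reagent added; reduced luminescence from the parasites' luciferase reporter flags inhibition.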
Shiga inhibitor – inhibitors of Shiga toxin in Vero cells | actives 9.2% (n = 290,000) | Vero cells, Shiga toxin protein synthesis inhibition reporter | inhibition, % at 38.7 µM; in the data active = inhibition mostly above about 28%, no sharp cut-off; inactive = mostly below about 43%; also: 0% is about no effect
* = called active by the depositor; ? = inconclusive; / = no result shown; + = active, no number; [ ] = another dose, or the depositor's remark. Unless noted, calls follow the shape of the dose curve; as a rule, active = well fitted inhibition curve with a large enough effect; inconclusive = small, poorly fitted or top-dose-only effect, or another doubt; inactive = no such curve, though single readings can be large or run the other way.

SMILES	LmPK inh	Cycloheximide cs	Pf growth 48h	Pf growth 96h	Shiga inhibitor
CCN(CC)c1ccc(/C=N/Nc2ccc(C)cc2)c(O)c1	-0.5%	9.8	-3.9%	?	23.7
CC(C)c1ccc(NC(=O)CSc2nc3ncccc3[nH]2)cc1	-1.1%	18.8*	-3.7%	-14.7%	17.9
Cc1cccc(NC(=O)c2sc(Cl)nc2-c2ccccc2)c1	1.8%	-2.2	-6.0%	/	-20.6
C/C(N)=C(/C#N)C(=O)COC(=O)c1ccncc1	8.3%	-2.1	4.3%	/	-25.3
O=C(NC12CC3CC(CC(C3)C1)C2)N(Cc1ccccc1)Cc1ccncc1	-0.1%	-1.5	?	-24.8%	-10.1
COc1ccc(C2=NN(S(C)(=O)=O)C(c3ccc4nccnc4c3)C2)cc1 (centres undefined)	-6.2%	79.0*	81.6%	-10.2%	60.2*
Clc1nc(-c2ccccn2)nc2scc(-c3ccccc3)c12	-15.7%	92.6*	?	-43.5%	+
CN1CCN(C(=O)CSc2nc3ccc(NC(=O)c4ccccc4F)cc3s2)CC1	-0.7%	14.3*	?	?	24.1
COc1cccc(/C=C/C(=O)c2ccc[nH]2)c1	-13.6%	54.6*	/	49.5%	90.7*
Cc1ccn2c(=O)nc(SCC(=O)c3ccc(Cl)cc3)nc2c1	/	/	46.1%	49.9%	/
COC(=O)c1c(NC(=O)CN2C(=O)C(=O)N(C(C)C)C2=O)sc(C)c1C	/	/	?	6.7%	/
CC1CCCC(C)N1/N=C/c1ccc(C(=O)O)cc1 (centres undefined)	-0.8%	-1.7	35.5%	77.5%	5.7
O=C(NCc1ccco1)c1cc(-c2cccs2)on1	5.4%	55.4*	337.1%	-25.8%	121.2*
CC(Nc1cc(N2CCN(C(=O)C(C)(C)C)CC2)ccc1[N+](=O)[O-])c1ccccc1 (centres undefined)	-1.2%	-2.3	8.28µM*	2.08µM*	-10.4
Cc1cccc(-n2c(N)cc(=O)nc2SCC(=O)Nc2ccccc2)c1	-8.9%	-0.4	/	-27.0%	23.3
C=CCNC(=S)NNC(=O)COc1cccc(Cl)c1	-1.9%	7.1	6.8%	43.5%	12.8
CCn1c(/C=C/N(C(C)=O)c2ccccc2)[n+](CCCS(=O)(=O)[O-])c2cc(Cl)c(Cl)cc21	0.1%	-3.8	-1.5%	24.5%	-9.1
COc1ccc(OC)c2c(C)cc(N3CCN(C(=O)c4ccc(Cl)cc4)CC3)nc12	1.9%	-2.7	?	/	19.6
CN1c2cc(O)c(N=NC(N)=O)cc2CC1S(=O)(=O)O (centres undefined)	/	/	-3.4%	5.1%	/
CC1CCc2c(sc(NC(=O)c3ccc(N4C(=O)CCC4=O)cc3)c2C(N)=O)C1 (centres undefined)	/	/	3.5%	?	/
O=C(CN(C(=O)c1csnn1)c1ccc(F)c(Cl)c1)NC1CCCCC1	-3.7%	30.1*	16.7%	0.4%	50.7
Nc1ccccc1SCc1cn2cccnc2n1	4.0%	24.0*	38.3%	33.3%	79.7*
O=C(CN1C(=O)C(=O)N(Cc2ccccc2)C1=O)Nc1ccc(F)c(Cl)c1	5.7%	-2.2	-1.8%	26.8%	-4.2
Cc1ccccc1NC(=O)NC1(C(=O)NCc2ccco2)CCCCC1	-3.0%	-8.3	-10.2%	0.0%	3.2
CCN(CC)C1CCCCC1NS(=O)(=O)c1ccc(Cl)cc1 (centres undefined)	8.9%	-1.4	-14.9%	?	11.5
SMILES	LmPK inh	Cycloheximide cs	Pf growth 48h	Pf growth 96h	Shiga inhibitor
O=C(C[n+]1ccc2ccccc2c1)Nc1cc(C(F)(F)F)ccc1Cl	-2.8%	-9.1	1.31µM*	?	-14.5
Clc1cc(CSc2ccccc2)nc(-c2ccccc2)n1	-3.2%	21.7*	0.4%	7.7%	33.2
O=C(NCc1ccco1)C1CCN(c2nc3ccccc3n2Cc2ccc(F)cc2)CC1	5.5%	-7.8	/	10.4µM*	-5.1
CCc1cccc(CC)c1NC(=S)Nc1ccccc1	0.5%	-1.3	?	17.3%	-19.6
CCOC(=O)c1csc(NC(=O)c2ccc(S(=O)(=O)N(C)C)cc2)n1	0.0%	-5.9	-3.6%	-25.7%	7.5
O=C(CCCN1C(=O)CCC1=O)Nc1ccc2c(c1)OCO2	0.1%	11.3	26.7%	-3.3%	52.8*
COc1ccc(C2c3c(-c4ccccc4O)n[nH]c3C(=O)N2Cc2ccco2)cc1 (centres undefined)	8.6%	-3.1	?	9.28µM*	-1.3
Cc1c(O)c(CN2CCCC2)cc2c1oc(=O)c1ccccc12	1.5%	-1.5	1.47µM*	6.4%	-3.3
